An excerpt weighted towards active compounds, which were near 2.8% of everything screened.
PI5P4K alpha inh = PI5P4K alpha (human) kinase inhibition | max response, % | PI5P4Kalpha enzyme, ADP-Glo luminescence, 60 min; stronger effect = lower value | P48426 | hit rate 1.2% among 330,000; active = max response of -50% or lower; inconclusive = between -30% and -50%; inactive = -30% or higher; also: value at the top dose of about 77 µM
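Enzyme plus substrate dispensed, test compounds pinned in, then ATP (5 microM final) added. After 60 min at RT, ADP-Glo reagent 1 for 45 min and reagent 2 for 30 min preceded luminescence imaging.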
POLH inh = inhibitors of human DNA polymerase eta | recombinant Pol eta, fluorescent DNA replication assay | Potency, µM (doses to about 114 µM), actives largely listed as inhibitors | hit rate 1.2% among 390,000
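Pol eta at 10 nM preincubated with compounds 15 min at room temperature; reaction started with fluorescent substrate (50 nM final) and read kinetically at 0 and 10 min.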
POLI inh = inhibitors of human DNA polymerase iota; Q9UNA4; Pol iota fluorescent replication assay, 10 min; Potency, µM (titrated, usually from 115 µM), usual class: inhibitors; hit rate 1% among 390,000; AID 588590
Target sequence (Q9UNA4 whole entry, looked up): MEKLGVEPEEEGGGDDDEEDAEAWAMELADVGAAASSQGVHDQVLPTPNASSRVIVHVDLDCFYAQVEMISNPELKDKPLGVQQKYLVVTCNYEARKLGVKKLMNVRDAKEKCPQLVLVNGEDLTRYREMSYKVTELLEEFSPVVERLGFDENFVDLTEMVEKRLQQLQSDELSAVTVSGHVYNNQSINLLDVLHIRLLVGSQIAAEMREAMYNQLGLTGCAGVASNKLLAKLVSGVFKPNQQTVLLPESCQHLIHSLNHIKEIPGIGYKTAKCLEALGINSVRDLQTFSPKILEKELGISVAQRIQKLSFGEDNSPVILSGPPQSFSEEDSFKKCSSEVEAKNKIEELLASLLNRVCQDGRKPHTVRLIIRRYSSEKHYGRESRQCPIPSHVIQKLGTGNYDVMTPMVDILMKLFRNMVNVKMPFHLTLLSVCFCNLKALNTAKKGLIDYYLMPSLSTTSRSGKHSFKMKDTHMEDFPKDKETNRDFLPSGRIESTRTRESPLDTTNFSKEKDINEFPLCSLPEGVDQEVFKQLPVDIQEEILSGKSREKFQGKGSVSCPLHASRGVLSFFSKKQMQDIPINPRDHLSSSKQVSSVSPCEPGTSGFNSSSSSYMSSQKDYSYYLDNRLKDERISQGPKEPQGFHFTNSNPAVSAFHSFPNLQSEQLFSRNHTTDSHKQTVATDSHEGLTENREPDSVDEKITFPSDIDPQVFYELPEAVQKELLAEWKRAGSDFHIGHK
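Pol iota at 10 nM preincubated 15 min with compounds at room temperature; reaction started with fluorescent substrate, 50 nM final. Fluorescence read kinetically at 0 and 10 min; buffer-only wells as negative control.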
WRN inhibitor = WRN helicase (human) inhibition | AID 651768 | Potency, µM (series often up to 114 µM), usual class: inhibitors | hit rate 0.46% among 360,000 | Q14191 | WRN helicase unwinding, fluorescent forked duplex, kinetic; also: nearly all actives have a fitted effect of over 55% in size
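Kinetic red-fluorescence monitoring (525/598 nm) tracks WRN helicase activity after 100 nM fluorophore-quencher forked duplex and 2 mM ATP are added to 20 nM enzyme pretreated 15 min at room temperature with compound.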
Pol beta inh = DNA polymerase beta (human) inhibition; P06746; Pol beta primer extension/strand displacement, fluorescence kinetic; Potency, µM (doses to about 114 µM), actives largely listed as inhibitors; hit rate 1.3% among 340,000
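Curves were derived by four-parameter Hill fits of normalized qHTS data. The kinetic fluorescent primer-extension read was taken at 0 and 10 min after 50 nM substrate, following a 15 min room-temperature preincubation of 10 nM enzyme with compounds.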
POLK inh = inhibitors of human DNA polymerase kappa | purified Pol kappa, fluorescent DNA synthesis assay, 10 min | Potency, µM (highest dose often 107 µM), most hits filed as inhibitors | hit rate 0.53% among 400,000 | Q9UBT6
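Here, compound and 10 nM enzyme are combined for 15 min at room temperature; adding 50 nM substrate (final) starts DNA synthesis, tracked by fluorescence at 0 and 10 min against buffer-only wells.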
A number is an active result; ! = not active in a repeat; [ ] = remark or other dose. Unless noted, calls follow the shape of the dose curve; as a rule, active = well fitted curve in the direction sought with a large enough effect; inconclusive = small, poorly fitted or top-dose-only effect, or another doubt; inactive = no such curve, though single readings can be large; an effect the other way counts as inactive or inconclusive.

What do the screens show for `Cc1cc(C)c(NC(=O)CN2C(=O)CCSc3ccc(S(=O)(=O)N4CCCC4)cc32)c(C)c1`?
POLH inh: inactive; POLI inh: inactive; Pol beta inh: inconclusive; POLK inh: inactive

Results for CCCCCCCC/C=C\CCCCCCCC(=O)OC[C@@H](O)COP(=O)(O)O ?
POLK inh: inactive[19.4 µM]

How did COc1ccc(C(=O)COC(=O)C2CC3CCCC(C2)C3=O)cc1Br (stereo not given) do in these assays?
PI5P4K alpha inh: inactive; POLH inh: inactive; POLI inh: inactive; WRN inhibitor: inactive; POLK inh: inactive

How did Nc1ccc(C(=O)Nc2ccc(OC(F)(F)C(F)F)c(NC(=O)c3ccc(N)cc3)c2)cc1 do in these assays?
PI5P4K alpha inh: inactive; POLH inh: inconclusive; POLI inh: inactive; WRN inhibitor: inactive; Pol beta inh: inactive; POLK inh: inactive

How did CCCCOCCOCCOCc1cc2c(cc1CCC)OCO2 do in these assays?
POLK inh: inactive

Results for CCN(CC)C(=O)C1CCCN(C(=O)Nc2ccc3nsnc3c2)C1 (stereo not given) ?
PI5P4K alpha inh: inactive; POLH inh: inconclusive; POLI inh: 0.891µM; WRN inhibitor: inactive; Pol beta inh: inactive; POLK inh: inactive

What do the screens show for `COc1ccccc1/C=N/NC(=O)c1ccc(NC(=O)c2cccc([N+](=O)[O-])c2)cc1`?
Pol beta inh: inactive

Results for Brc1ccc(C2C=Cc3ccccc32)cc1 (stereo not given) ?
POLI inh: inactive; POLK inh: inactive

How did CCOC(=O)C1CCCN(C(=O)c2cc(F)cc(F)c2)CC1 (stereo not given) do in these assays?
PI5P4K alpha inh: inactive; WRN inhibitor: inactive

How did O=S(=O)(NCc1ccccc1)c1ccc(Cl)cc1 do in these assays?
PI5P4K alpha inh: inactive; POLH inh: inactive; POLI inh: inactive; WRN inhibitor: inactive; Pol beta inh: inactive; POLK inh: inactive

Results for C/C(=N\OC(=O)c1ccc(C)cc1)c1sc(C)nc1C ?
PI5P4K alpha inh: inactive; POLH inh: inactive; POLI inh: inactive; WRN inhibitor: inactive; Pol beta inh: inactive; POLK inh: inactive

What do the screens show for `Cc1ccc(C(=O)N/N=C2\CCc3ccccc32)c(C)c1`?
PI5P4K alpha inh: inactive; POLH inh: inactive; POLI inh: inactive; WRN inhibitor: inactive; Pol beta inh: 0.16µM; POLK inh: inactive

What do the screens show for `N/C(Cc1ccc([N+](=O)[O-])cc1)=N\OC(=O)COc1ccccc1Cl`?
PI5P4K alpha inh: -59; POLH inh: inactive; POLI inh: inactive; WRN inhibitor: inactive; Pol beta inh: inconclusive; POLK inh: inactive

What do the screens show for `CC1=NN(c2ccccc2)C(=O)/C1=C\c1ccc(Br)s1`?
PI5P4K alpha inh: inactive; POLH inh: 89µM; POLI inh: inconclusive; WRN inhibitor: inactive[11.6 µM]; Pol beta inh: inactive; POLK inh: inactive

Results for CCc1ccc(NC(=O)CCn2nc(-c3ccccc3OC)c3c(C)cc(C)nc32)cc1 ?
POLH inh: inactive; POLI inh: inactive; Pol beta inh: inconclusive; POLK inh: inactive

How did CCc1ccc(-n2c(SCC(=O)N3CCC(C(=O)O)CC3)nnc2-c2ccncc2)cc1 do in these assays?
PI5P4K alpha inh: inactive; POLH inh: inactive; POLI inh: inactive; WRN inhibitor: inactive; Pol beta inh: inactive; POLK inh: inactive

How did N#Cc1ccccc1NC(=O)C(=O)NCCc1csc(-c2ccc(C(F)(F)F)cc2)n1 do in these assays?
POLH inh: inactive; POLI inh: inactive; Pol beta inh: inactive; POLK inh: inactive

Results for Cc1cccc(N=C2NC(=O)/C(=C/c3cccnc3)S2)c1 ?
PI5P4K alpha inh: inactive; POLH inh: inactive; POLI inh: inconclusive; WRN inhibitor: inconclusive; Pol beta inh: inactive; POLK inh: inactive

Results for COC(=O)c1cc(C(=O)OC)n(Cc2ccc(C)cc2)c1C ?
PI5P4K alpha inh: inactive; POLH inh: 35µM; POLI inh: inconclusive; WRN inhibitor: inactive[11.6 µM]; Pol beta inh: inactive; POLK inh: inconclusive

What do the screens show for `C=CCn1c(SCC(=O)c2ccccc2)nnc1-c1ccc2c(c1)OCO2`?
PI5P4K alpha inh: inactive; POLH inh: inactive; POLI inh: inconclusive; WRN inhibitor: inactive; Pol beta inh: 50µM; POLK inh: inactive

How did O=C(O)c1ccc(Cl)c2c1C1C=CCC1C(c1ccccn1)N2 (stereo not given) do in these assays?
Pol beta inh: 8.91µM

Results for O=C(Nc1ccc2c(c1)CCCN2C(=O)c1cccs1)c1ccc(F)c(F)c1 ?
POLH inh: inactive; POLI inh: inconclusive; Pol beta inh: inconclusive; POLK inh: inactive

What do the screens show for `COc1cccc(-c2noc(-c3cc4ccccc4oc3=O)n2)c1OC`?
POLH inh: inactive; POLI inh: 71µM; Pol beta inh: inactive; POLK inh: inactive

Results for COc1ccc(CC(=O)N2CCN(c3ccccc3F)CC2)cc1OC ?
PI5P4K alpha inh: inactive; POLH inh: inactive; POLI inh: inactive; WRN inhibitor: inactive; Pol beta inh: inactive; POLK inh: inactive

How did O=C(Nc1nccs1)c1cc(-c2ccccn2)nc2c(Cl)cccc12 do in these assays?
PI5P4K alpha inh: inactive; POLH inh: inconclusive; POLI inh: 25.1µM; WRN inhibitor: inactive; Pol beta inh: inconclusive; POLK inh: inactive

Results for Cc1ccc2nc(Cl)c3cc(C(=O)N(C)C4CCCCC4)sc3c2c1 ?
POLH inh: inactive; POLI inh: inactive; Pol beta inh: inactive; POLK inh: inactive

What do the screens show for `COc1cc(OC)cc(-c2nc3nc(C)c(CCC(=O)Nc4ccc(C)c(C)c4)c(C)n3n2)c1`?
POLH inh: inactive; POLI inh: inactive; Pol beta inh: inactive; POLK inh: inactive

Results for CCOC(=O)c1ccc(NC(=O)CSc2ncc(S(=O)(=O)c3ccc(C)c(Cl)c3)c(=O)[nH]2)cc1 ?
POLH inh: inconclusive; POLI inh: inconclusive; Pol beta inh: 89µM; POLK inh: inactive

Results for CCCCCCCOc1ccc(CC(=O)NO)cc1 ?
POLI inh: inactive; POLK inh: inactive

What do the screens show for `CC(C)OC(=O)CC(=O)c1sc2nc3c(cc2c1N)CN(C)CC3`?
PI5P4K alpha inh: inactive; POLH inh: inconclusive; POLI inh: 11µM; WRN inhibitor: inconclusive; Pol beta inh: 40µM; POLK inh: inconclusive

Results for CCC(=O)OCCNc1cc(Sc2nc3ccccc3[nH]2)c2nonc2c1[N+](=O)[O-] ?
PI5P4K alpha inh: -56.1; POLH inh: inconclusive; POLI inh: inconclusive; WRN inhibitor: inconclusive; Pol beta inh: inactive; POLK inh: inactive

What do the screens show for `COc1ccc2c3c(cccc13)OC2=O`?
PI5P4K alpha inh: inactive; POLH inh: inactive; POLI inh: inactive; WRN inhibitor: inactive; Pol beta inh: inconclusive; POLK inh: inactive

Results for O=C(O)c1ccc(-n2ncc3c2/C(=C/c2cccc([N+](=O)[O-])c2)CC3)cc1 ?
PI5P4K alpha inh: inactive; POLH inh: 50µM; POLI inh: inconclusive; WRN inhibitor: inactive; Pol beta inh: inactive; POLK inh: inactive

How did CCc1oc2ccccc2c1C(=O)c1cc(Br)c(O)c(Br)c1 do in these assays?
PI5P4K alpha inh: inactive; POLH inh: inactive; POLI inh: inactive; WRN inhibitor: inactive; Pol beta inh: 50.1µM; POLK inh: inactive

Screens as filed in PubChem BioAssay.
